In the library only some 1.5% were active in any assay of this set; here they are far more common.
ABCB6 inh 2: ABCB6 transporter inhibitors, primary screen, K562-ABCB6 cells, flow cytometry, MLPCN library; ATP-binding cassette sub-family B member 6 (Homo sapiens), Q9NP58; K562-ABCB6 porphyrin accumulation, 1 h; active compounds read low; fluorescence ratio to DMSO, % at 10 µM; 360,000 compounds, 0.19% hits; AID 602162, 2011;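 active = fluorescence ratio to DMSO below 75%, the collection mean minus 3 SD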;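 also: signal is porphyrin accumulated inside mitochondria; 100% equals median channel fluorescence of DMSO control wells; lower ratio means ABCB6 inhibition with less porphyrin fluorescence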
iPSC survival up: enhancers of single-cell hiPSC survival, primary screen, ATPlite luminescence. survival enhancement, % at 20 µM. 360,000 compounds, 0.044% hits. 100% = ROCK inhibitor wells, 0% = DMSO; in the data active = survival enhancement above about 18%;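 also: cells exposed to compounds for 16 hours before the ATP read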
ANO1 block: TMEM16A chloride channel inhibitors, primary screen, cell-based, HTS; HEK293 TMEM16A/YFP iodide influx fluorescence, ionomycin; normalized B-score (activity score, 25-100; higher = stronger inhibition) at 10 µM; 310,000 compounds, 1.2% hits; AID 588511, 2011; Anoctamin-1 (Mus musculus), Q8BHY3;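 active = ratio plate-corrected score three or more library SD toward inhibition, starting fluorescence score within five deviations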;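 also: score derived from kinetic fluorescence span divided by baseline fluorescence per well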
Target sequence (Q8BHY3 whole entry, looked up): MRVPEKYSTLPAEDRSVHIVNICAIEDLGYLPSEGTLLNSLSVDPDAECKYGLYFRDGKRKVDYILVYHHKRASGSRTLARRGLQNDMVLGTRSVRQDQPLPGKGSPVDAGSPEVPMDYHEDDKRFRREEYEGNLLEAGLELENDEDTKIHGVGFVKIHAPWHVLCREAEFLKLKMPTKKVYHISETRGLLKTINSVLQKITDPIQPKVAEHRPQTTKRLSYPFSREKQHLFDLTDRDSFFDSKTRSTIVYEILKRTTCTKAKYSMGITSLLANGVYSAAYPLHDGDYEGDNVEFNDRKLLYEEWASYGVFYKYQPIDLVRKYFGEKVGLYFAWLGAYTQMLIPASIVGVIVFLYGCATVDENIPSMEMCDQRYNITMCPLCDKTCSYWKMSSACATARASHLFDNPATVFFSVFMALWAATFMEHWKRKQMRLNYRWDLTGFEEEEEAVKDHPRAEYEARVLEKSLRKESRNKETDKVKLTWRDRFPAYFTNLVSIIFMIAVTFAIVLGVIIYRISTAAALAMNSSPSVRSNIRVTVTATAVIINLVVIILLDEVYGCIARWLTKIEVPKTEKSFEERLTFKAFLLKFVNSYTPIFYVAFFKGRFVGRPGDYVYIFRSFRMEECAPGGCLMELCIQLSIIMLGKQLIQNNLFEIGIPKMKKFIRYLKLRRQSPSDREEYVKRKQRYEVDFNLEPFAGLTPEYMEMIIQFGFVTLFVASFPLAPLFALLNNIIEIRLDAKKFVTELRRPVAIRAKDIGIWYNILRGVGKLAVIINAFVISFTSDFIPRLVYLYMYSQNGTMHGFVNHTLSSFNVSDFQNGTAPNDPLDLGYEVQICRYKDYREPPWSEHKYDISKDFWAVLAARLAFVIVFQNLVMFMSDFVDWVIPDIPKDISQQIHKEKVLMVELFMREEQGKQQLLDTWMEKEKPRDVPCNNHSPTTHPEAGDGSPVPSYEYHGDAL
ANO1 activ: TMEM16A chloride channel activators or potentiators, primary screen, cell-based, HTS | 340,000 compounds, 0.3% hits | B-score at 10 µM | Anoctamin-1 (Mus musculus), Q8BHY3 | AID 623877, 2012 | HEK293 TMEM16A/YFP-H148Q/I152L, iodide quench fluorescence; active compounds read low;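 active = fluorescence-ratio B-score plate-corrected deviation score at least 3 library SD below zero, with starting fluorescence score within 5 deviations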;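 also: channel opened by trigger with iodide after compound preincubation; score built on the fluorescence ratio of max minus min over baseline; more negative score means more quench and so TMEM16A activation or potentiation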
DAGLB inh: DAGLB lipase inhibitors, primary screen, biochemical, fluorescence, HTS | Diacylglycerol lipase-beta (Homo sapiens), Q8NCG7 | HEK293T DAGLB membrane lysate, EnzChek fluorogenic substrate | inhibition, % at 5.17 µM | AID 504411, 2011 | 340,000 compounds, 0.059% hits; in the data active = inhibition above about 34%;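 also: 0% = enzyme with vehicle and 100% = wells lacking enzyme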
An asterisk follows results filed as active; i = inactive; nt = no result given.

SMILES	ABCB6 inh 2	iPSC survival up	ANO1 block	ANO1 activ	DAGLB inh
O=C(O)CCCCCn1c(SCC(=O)c2ccc(O)c(O)c2)nc2ccsc2c1=O	99	0	i	i	3
Cc1cccc(C)c1-n1nnnc1C(c1ccnc2ccccc12)N1CCOCC1 (stereo unspecified)	99	2	nt	nt	nt
O=C(COC(=O)/C=C/c1cccc(C(F)(F)F)c1)Nc1ccc(Cl)cn1	94	0	nt	i	-2
CCCCNS(=O)(=O)c1ccc2nc(SCC(N)=O)[nH]c2c1	92	0	i	i	0
Cc1ccc(NC(=O)CN(C)C(=O)COC(=O)COc2ccc(C#N)cc2)cc1	94	0	i	i	-2
CCCc1cc(=O)[nH]c(SCC(=O)Nc2cc(S(=O)(=O)N3CCOCC3)ccc2N(CC)CC)n1	98	-1	nt	i	1
C#CCOCCOCCOCCNc1nc(N2CCN(C(=O)CCCCCCCCCCNC(=O)[C@H](CO)n3cc(CCCCCN)nn3)CC2)nc(N2CCN(C(=O)CCCCCCCCCCNC(=O)[C@H](CCCN=C(N)N)n3cc(C[C@@H](C)CC)nn3)CC2)n1	nt	nt	100*	nt	nt
COc1ccccc1N1CCN(C(=O)C2CCCN(S(=O)(=O)c3ccc4c(c3)CCCN4C(C)=O)C2)CC1 (stereo unspecified)	100	0	25*	i	-1
CCOC(=O)C(NC(=O)c1ccccc1Cl)(Nc1ccc(C)c(C)c1)C(F)(F)F (stereo unspecified)	90	1	i	i	-4
NS(=O)(=O)c1ccc(CCNC(=O)COC(=O)C2CCC2)cc1	97	0	i	-4.6*	1
O=C1/C(=C\c2cccc([N+](=O)[O-])c2O)SC(=S)N1Cc1ccccc1	133	2	100*	i	20
O=C(Nc1ccc(Cl)c(S(=O)(=O)N2CCOCC2)c1)c1ccc(OCC2CCCO2)cc1 (stereo unspecified)	98	0	100*	i	nt
COc1ccc(C2CC(c3ccccc3)=NN2c2ccc(S(N)(=O)=O)cc2)cc1OC (stereo unspecified)	89	5	i	-6.1*	2
O=C(c1cccc(C(=O)N2CCN(Cc3ccccc3)CC2)c1)N1CCN(Cc2ccccc2)CC1	99	-1	25*	i	0
COC(=O)C1CCCCN1C(=O)c1cc(COc2cccc3cccnc23)on1 (stereo unspecified)	103	0	i	i	-1
COc1cccc(-c2c(C(=O)N/N=C/c3cccnc3)nnn2-c2nonc2N)c1	103	1	i	-37*	-1
Cc1nc2c(C(=O)NCc3cccs3)cnn2c(C)c1Cc1ccccc1	nt	nt	i	nt	nt
COc1cccc(CNC(=O)c2c[nH]n3c(=O)c(Cl)c(C)nc23)c1	98	1	i	i	10
COC(=O)c1ccc(CSc2nc3ccccc3o2)cc1	101	1	25*	i	-12
CCC1(C(=O)OC)NC(c2ccco2)C2C(=O)N(c3ccccc3)C(=O)C21 (stereo unspecified)	98	2	i	-4.8*	-7
COc1cc2oc(=O)cc(CN3CCCCCCC3)c2cc1Cl	97	-1	nt	nt	nt
Cc1cccc(NC(=O)C(=O)NCCc2c[nH]c3ccccc23)c1C	99	-1	i	-5.6*	-7
Cc1ccc(S(=O)(=O)N2[C@@H](c3ccc(Cl)cc3)C(C(=O)O)=CC[C@H]2c2cccc(Cl)c2)cc1	94	0	100*	i	2
O=C(NC1CCC1)C1CCC(=O)N(Cc2cccc(F)c2)C1 (stereo unspecified)	99	-1	i	-6.2*	1
O=C(NCCN1CCOCC1)c1cc(-c2ccc(F)cc2)nc2ccccc12	90	1	i	i	-4
SMILES	ABCB6 inh 2	iPSC survival up	ANO1 block	ANO1 activ	DAGLB inh
Cc1ccc(COCC(CC(C)C)N2CCN(C(=O)c3cccc(C(F)(F)F)c3)CCC2=O)cc1 (stereo unspecified)	101	2	i	-17*	-8
O=C(NNC1=C(C(=O)C(F)(F)F)CCC1)c1cccc(Cl)c1	112	0	100*	i	-18
O=C1NC[C@H](CCCCN2C[C@H](Cc3ccccc3)N(CCC3CCCCC3)C(=O)C2=O)N(CCc2ccc(O)cc2)C1=O	94	1	nt	nt	nt
Cc1ccc(-n2[nH]c(C)c(/C=N/Nc3ccc([N+](=O)[O-])cc3[N+](=O)[O-])c2=O)cc1	91	-1	100*	i	12
Cc1ccc(COC(=O)CCCN=C2NS(=O)(=O)c3ccccc32)cc1	101	0	i	i	-1
CC1(C)CC(=O)C(C2C3=C(CC(C)(C)CC3=O)Oc3ccccc32)C(=O)C1 (stereo unspecified)	102	0	i	i	-1

Assay outcomes deposited in PubChem BioAssay by several laboratories.
